# Test results: PubChem BioAssay AID1508600 (Functional Genomics Laboratory (NCATS/FGL), 2020)
# About 3,700 (7%) of roughly 53,000 sequences were called active. This excerpt belongs to a sample that is enriched for actives. A number with no mark means an inactive call.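 Rule for the calls: active = gene knockdowns whose robust z-score for IL-1 alpha signal is at least 2 or at most -2, so actives lie on both sides; inactive = the rest.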
# Test: Components of the Cytosolic LPS Sensing Pathway: Gene Identification via Genome-wide siRNA Screen;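 note: robust z of the log signal after scaling to non-targeting control siRNA wells of the plate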
# Settings: RAW264.7 macrophages, IL-1a HTRF, actives lie on both sides, screened at 100 nM (by protocol), cells primed 5 h with Pam3CSK4 first
# Outline: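 RAW264.7 mouse macrophages reverse-transfected with single siRNAs (100 nM final) for 48h, primed with Pam3CSK4 for 5 hours, then transfected with LipidA for 24 hour. Supernatant IL-1a read by HTRF; values normalized to negative-control median, log-transformed robust z-scores.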
row,Sequence,z-score
1,GCCCUUGAAGAUUUGAGGUTT against Cops8,0.00555
2,CCUUGGACUAUGGCAAAAATT against Neurod6,0.418
3,GGAUUAAAGGCCAUAAGGATT against Zfp747,-0.813
4,CCAGUCAACAAGAAUCAGATT against Rptn,-0.105
5,GGCUGAGAACAAUAUGUAUTT against Ccdc80,0.323
6,GCACAGAGGUCAGUUAAAGTT against St8sia3,1
7,GCUCCUUGGGCGAUUUCAGTT against Aggf1,0.265
8,GCCGUUGCCUUUCAAGGGATT against Inhbe,-0.112
9,GGCCGAAUCACAGAAACUCTT against Mrps18a,1.87
10,GGCUUUACGAGGAAAAAGGTT against Pex1,2.09 (active)
11,GCUCAAUGUGACAGUGGUGTT against Elane,0.38
12,GGGUGACAGGUUGAUCUCATT against Tcn2,-2.11 (active)
13,CCCGCUAUUACGUUUUUCUTT against Mtarc2,-0.498
14,CCCACUACUGUAAGACAUGTT against Trim46,0.614
15,GAGUUCGAUGUUCAGGAGCTT against Ndrg1,-0.354
16,GGCGGUAACCACUUUCACGTT against Mycn,-0.567
17,GGCAGUACUGUCCAGAUGATT against Gsdma2,-2.12 (active)
18,GCUCUAGACAUAUGAGGCUTT against Wee2,-0.0864
19,GGCCAGGAAAUAUGAAAUATT against Phtf1,-0.352
20,GGUCAAGUGCGAGAAACUCTT against Mafb,-0.016
21,GGUAUCUGUGUGACUUCACTT against Pgpep1,3.63 (active)
22,CCUACUGUCUAAGAAUACATT against Olfr1138,-1.65
23,GGCUUUGUCGUUAAUUUUUTT against Auh,0.322

row,Sequence,z-score
1,UUACUGGUUGCUGUUGUGGTT against Alyref,1.35
2,CGUGCUUAGCAAUCUGAAUTT against Bcl6b,2.44 (active)
3,GCACGUAGUAAGAUGUUACTT against Cnot9,-0.969
4,GGAGCGAUUCACAAAUUACTT against Tapt1,3.05 (active)
5,GGCCAUGAAUCUUGUUGGGTT against Scg5,-0.684
6,CCCUAUGAGCAAAUCACAUTT against Ppp3cc,-0.499
7,CCCUCUAUCCUUAAACCAUTT against Erg28,-0.549
8,CCAGCAGUAAACUGGAAAUTT against Arhgap25,-1.53
9,GGCUAAUGUAUCGUCUGAGTT against Asb16,3.06 (active)
10,CCACAAGCUAAUACAUGCUTT against Ubac1,-1.37
11,GGACUGUUUACUCAGCUCATT against Slc25a33,-2.02 (active)
12,GGAAAUGCCACCAAAGAACTT against Slc38a11,-0.168
13,GGAUAACCUAUCGAAUCUCTT against Dsg4,1.26
14,CCCGUACAUUGAGUGCAAUTT against 6330403K07Rik,0.414
15,GGAGACAUUGCUAUAUAUGTT against Hmgcs1,-0.207
16,GGACUUACUUCCCAUUUCGTT against Gdpd3,0.297
17,CCUGUUGUAUUGUUUAGCGTT against Ago2,-0.402
18,CCUCCAGAUAACAAAUGCATT against Dlx3,0.335
19,GGUUUUGUUAAAGAAGACGTT against 4833439L19Rik,-2.25 (active)
20,CCUAUGUAACACAAACAUUTT against Orc5,0.721
21,GGAAGGUGGCUAUUUUAAUTT against Acsl3,-0.207
22,GCUACUCUUAUUCUACUUCTT against Slc29a3,0.145
23,GGCUGGAAUCACUGAUAUUTT against Hddc3,0.527

row,Sequence,z-score
1,GGUAUAAGGUCAUAGAAUUTT against E230016K23Rik,0.429
2,CCGGACCAUCUUCGACAGUTT against Pmepa1,-0.783
3,GGGAAACACCUGGGUGCUUTT against Ctrl,-1.07
4,GGAAGAAAUGUCAUCACAATT against Heph,0.193
5,GCGCAGUCAGACCAUAUAUTT against Fbxl5,-0.874
6,GGAGCUGGAGUACGACUACTT against Tmem30b,-0.891
7,GGACAUGACUCUAAAAAAATT against Slc44a3,4.43 (active)
8,GGGUCAGAACACGUACGAGTT against Gnaz,1.06
9,GGAGCUGAAGCCAUUCAACTT against Gpx6,2.08 (active)
10,GGUGGCCGUGAAGAAGAUCTT against Mapk4,-0.902
11,GGCAAGGCUACUACUUGCATT against Fgf14,-0.117
12,GGUUAAAAGAGGUGAUUAGTT against Mtfp1,1.9
13,GCAUGCCUAAAUUUGGGACTT against Fyb,0.805
14,GUUCGCUGAACACGUCUUCTT against Hpcal1,0.549
15,GGCUGCUUAUAAAAUUUUCTT against Mipep,0.398
16,GCACAGUAGUUCUUGCAUCTT against Olfr891,0.13
17,GGCAGUUUGAGAUUGUGUCTT against Thbs2,-0.00379
18,GCUUGUUGGUGGUCUCCUGTT against Spink7,-2.28 (active)
19,GGCAACCAGAUAUUUGUUATT against Myef2,0.549
20,GGGCACACGUACCAACUAUTT against Mib2,-0.458
21,GCAGUGGUAGAACAUCCAATT against Bhmt2,0.585
22,GGAGACACUCGUCCUUUAUTT against Cyp20a1,-1.27
